28 compounds from PubChem BioAssay can be followed below.

Each structure is given as a SMILES string. Unmarked numbers belong to inactive results. Activity calls are given as the source filed them.

A short description of this experiment: cell viability in Huh7 cells, primary screen, cytotoxicity control for HCV replication inhibitor project, CellTiter-Glo luminescence, basal, 48 h (AID 1143).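 Note: Huh7 hepatoma cells carrying a hepatitis C replication reporter with no stimulus; test concentration not given here.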 The following applies: Huh7 HCV replicon, higher = more signal, called active from +8 up or from −8 down. (ATP-based viability assays read luminescence as a measure of living cells.)
`COc1cc2c(cc1O)C(c1cccs1)N(Cc1cc3c(cc1Br)OCO3)CC2` (stereo not drawn): the z-score was -4.04.
Consider `CCC#CCN(Cc1ccccc1Br)[C@H](/C=C/C1CC1)[C@@H](O)Cc1ccccc1`, for which the z-score is -2.43.
For `COC(=O)[C@@]1(Cc2ccccc2)[C@H]2c3cc(C(=O)N4CCCC4)n(CCc4ccccn4)c3C[C@H]2CN1C(=O)c1ccccc1` the value was -0.917; for `CCCCC(CC)C(O)C1C=CC2C(=O)N(c3ccccc3)C(=O)C2N1Nc1ccccc1F` (stereo not drawn), -2.32.
With `[N-]=[N+]=Nc1ccccc1[C@@H]1OC(c2ccc(OCCCO)cc2)=N[C@]1(Cc1ccccc1)C(=O)N1CCCCC1` the figure was -4.4; with `CC1CC/C=C\[C@H]2OC34C=CCN(C(C)C)C(=O)[C@H]3N(CCO)C(=O)[C@@H]4C2C(=O)O1` (stereo partly drawn), -0.177; with `CCOC(=O)C1=C[C@@H](C(C)(C)C)N(S(=O)(=O)c2ccc(C)cc2)[C@H]1c1cccc2ccccc12`, -4.9.
On to `CC(C)[Si]1(C(C)C)OCc2cc(-c3ccc(-c4ccc(Cl)c(Cl)c4)o3)nc(-c3ccccc3)c21`, for which the z-score is -0.243.
Take `CCCCCCc1nc(Cc2cc(OC)c(OC)c(OC)c2)cc2c1[Si](C(C)C)(C(C)C)OC2`: the z-score was -5.33.
With `C=CC[C@@H](OC(=O)Nc1ccc(SC)cc1)c1ccc(O)c(F)c1` the figure was -0.77; with `Cc1ccc(NN2C(C(O)c3c(F)cccc3Cl)C=CC3C(=O)N(C4CCCCC4)C(=O)C32)cc1` (stereo not drawn), -3.26.
With `COc1ccc([Si](C)(C)[C@@H]2[C@@H](CC(=O)N(CCO)Cc3ccccc3)O[C@]3(C(=O)N(Cc4cccc(N5CCCCC5=O)c4)c4ccccc43)[C@H]2C)cc1` the figure was -4.76.
Regarding `NC(=O)[C@H]1[C@@H]2C(=O)O[C@@H](c3ccccc3)[C@@H](c3ccccc3)N2[C@@H](c2ccc(OCCO)cc2)[C@]12C(=O)Nc1ccc(C#CCCO)cc12`, the z-score is -0.532.
Consider `COc1cc(C(O)C2C=CC3C(=O)N(C)C(=O)C3N2Nc2ccccc2)cc(OC)c1OC` (stereo not drawn), for which the z-score is 0.338.
For `C#Cc1cc2ccccc2oc1=O` the value was -0.692.
With `CC(=O)NCCCC[C@@H]1NC(=O)[C@@H]2C[C@H](C(=O)NCCCCCN)[C@H](c3cccc(OCCO)c3)N2C1=O` the figure was -0.804.
With `COc1ccc(CCNC(=O)[C@@]2(c3ccc([N+](=O)[O-])cc3)CC(=O)N(C3CCCCC3)[C@@H]2c2ccc(CO)cc2)cc1` the figure was -1.48; with `NCCCCCNC(=O)[C@@H]1C[C@@H]2C(=O)N[C@@H](CCCCN)C(=O)N2[C@@H]1c1ccc(O)cc1`, -0.308; with `NCCCCCNC(=O)[C@H]1C[C@H]2C(=O)N3CCC[C@H]3C(=O)N2[C@H]1c1cccc(OCCO)c1`, -0.0422.
With `COCCOC(=O)N1C(=O)[C@@]2(c3cc(C#CCCO)ccc31)[C@H](c1ccc(OCCO)cc1)N1[C@H](c3ccccc3)[C@H](c3ccccc3)OC(=O)[C@H]1[C@@H]2C(=O)Nc1nc2ccccc2s1`, the z-score was -0.218.
`COC(=O)C1=CC(CCCO)=CC(c2cccs2)N(C)C=C1C(=O)OC` (stereo not drawn): the z-score was -0.786.
With `COCCOC(=O)N1C(=O)[C@@]2(c3cc(C#CC4(O)CCCCCC4)ccc31)[C@H](c1ccc(O)cc1)N1[C@H](c3ccccc3)[C@H](c3ccccc3)OC(=O)[C@H]1[C@@H]2C(=O)N1CCN(c2ncccn2)CC1` the figure was -1.53; with `COc1ccc([Si](C)(C)[C@@H]2[C@@H](CCO)O[C@]3(C(=O)N(Cc4cccc(NC(=O)[C@H](C)O)c4)c4ccccc43)[C@H]2C)cc1`, -8.02 (active).
With `Cc1ccc(S[C@]2(C(=O)O)CC(=O)N(C3CCCCC3)[C@@H]2c2ccc(CO)cc2I)cc1` the figure was -0.541; with `O=C1C[C@]2(c3ccc([N+](=O)[O-])cc3)C(=O)N(C3CC3)c3cc(CO)ccc3[C@H]2N1CC12CC3CC(CC(C3)C1)C2`, -2.19; with `COCCCNC(=O)[C@@]1(Sc2ccc(C)cc2)CC(=O)N(C2Cc3ccccc3C2)[C@@H]1c1ccc(CO)cc1`, -4.69.
With `O=C1OCCC=C[C@H]2OC34C=CCN(c5ccc6ccccc6c5)C(=O)[C@H]3N(CCCO)C(=O)[C@@H]4C12` (stereo partly drawn), the z-score is -2.26.
With `COC(=O)[C@@]1(Cc2ccc(F)cc2)[C@H]2c3cc(C(=O)N(C)C)n(CCc4ccc(OC)c(Br)c4)c3C[C@H]2CN1C(=O)c1ccccc1` the figure was -4.65.
